As usually defined, the AC50 is the concentration at which the activity in the assay is half-maximal.

Calls of active or inactive are those of the source. The calls were made as follows: active = hit-call score of the fitted dose curve at least 0.9, where 1 is the maximum; inactive = score below 0.9.

This note sets out measurements from PubChem BioAssay (EPA / NIEHS).

The nature of assay [1]: ATG_CRE_CIS: Attagene CIS-FACTORIAL HepG2 Assay for human cAMP Responsive Element (CRE) binding protein 3 (AID 2282926). The conditions noted are these: HepG2 CRE cis-reporter, Attagene multiplexed mRNA; actives raise or lower the signal. Put shortly:
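Induced reporter mRNA from a CRE cis element, measured in HepG2 among many multiplexed units at 24 h. Detection used RT-PCR plus capillary electrophoresis of fluorescent fragments; DMSO served as negative control.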

The target of assay [2] is CCAAT/enhancer-binding protein beta (Homo sapiens) (UniProt P17676). Kind of assay: ATG_C_EBP_CIS: Attagene CIS-FACTORIAL HepG2 Assay for human CCAAT/Enhancer Binding Protein (C/EBP) beta (AID 2282927). Particulars: HepG2 Attagene cis-factorial transcription factor reporter; actives raise or lower the signal. Put shortly: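 Changes in reporter mRNA, rather than exogenous chimeric receptor activity, reflect native C/EBP signalling in transfected HepG2 cells dosed for 24 h; transcripts are detected by RT-PCR and capillary electrophoresis.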
Chain of CCAAT/enhancer-binding protein beta (Homo sapiens) (P17676 whole entry, looked up): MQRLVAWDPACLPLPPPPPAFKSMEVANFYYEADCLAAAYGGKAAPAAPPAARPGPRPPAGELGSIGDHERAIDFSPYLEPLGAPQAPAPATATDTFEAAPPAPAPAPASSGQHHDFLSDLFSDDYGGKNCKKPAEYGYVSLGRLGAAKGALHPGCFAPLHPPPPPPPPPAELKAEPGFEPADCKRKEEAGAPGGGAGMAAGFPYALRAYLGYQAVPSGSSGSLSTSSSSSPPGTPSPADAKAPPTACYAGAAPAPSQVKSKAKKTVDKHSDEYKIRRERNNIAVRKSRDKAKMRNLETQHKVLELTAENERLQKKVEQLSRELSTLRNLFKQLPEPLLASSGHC

A short description of assay [3]: ATG_DR4_LXR_CIS: Attagene CIS-FACTORIAL HepG2 Assay for human Liver X Receptor (LXR), DR4 submotif (AID 2282929). Particulars: HepG2 Attagene DR4 cis-reporter, mRNA transcription; actives raise or lower the signal. A digest of the protocol:
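Cells were transfected with multiple reporter transcription units, exposed to chemicals for 24 hours, then lysed for RNA. Reporter mRNA induction was measured by RT-PCR with capillary electrophoresis detection and fitted in both directions relative to DMSO.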

In assay [4] the target is Aryl hydrocarbon receptor (Homo sapiens) (UniProt P35869). Kind of assay: ATG_Ahr_CIS: Attagene CIS-FACTORIAL HepG2 Assay for human Aryl Hydrocarbon Receptor (Ahr) (AID 2282930). The conditions noted are these: HepG2 AhR cis-factorial reporter transcription; actives raise or lower the signal. A digest of the protocol: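 HepG2, transient MRTU (cis) transfection, 24 h exposure. RNA → cDNA → PCR → 6-FAM primer extension → HpaI 2 h 37 C → CE. Fit: bidirectional, DMSO baseline.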
Chain of Aryl hydrocarbon receptor (Homo sapiens) (P35869 whole entry, looked up): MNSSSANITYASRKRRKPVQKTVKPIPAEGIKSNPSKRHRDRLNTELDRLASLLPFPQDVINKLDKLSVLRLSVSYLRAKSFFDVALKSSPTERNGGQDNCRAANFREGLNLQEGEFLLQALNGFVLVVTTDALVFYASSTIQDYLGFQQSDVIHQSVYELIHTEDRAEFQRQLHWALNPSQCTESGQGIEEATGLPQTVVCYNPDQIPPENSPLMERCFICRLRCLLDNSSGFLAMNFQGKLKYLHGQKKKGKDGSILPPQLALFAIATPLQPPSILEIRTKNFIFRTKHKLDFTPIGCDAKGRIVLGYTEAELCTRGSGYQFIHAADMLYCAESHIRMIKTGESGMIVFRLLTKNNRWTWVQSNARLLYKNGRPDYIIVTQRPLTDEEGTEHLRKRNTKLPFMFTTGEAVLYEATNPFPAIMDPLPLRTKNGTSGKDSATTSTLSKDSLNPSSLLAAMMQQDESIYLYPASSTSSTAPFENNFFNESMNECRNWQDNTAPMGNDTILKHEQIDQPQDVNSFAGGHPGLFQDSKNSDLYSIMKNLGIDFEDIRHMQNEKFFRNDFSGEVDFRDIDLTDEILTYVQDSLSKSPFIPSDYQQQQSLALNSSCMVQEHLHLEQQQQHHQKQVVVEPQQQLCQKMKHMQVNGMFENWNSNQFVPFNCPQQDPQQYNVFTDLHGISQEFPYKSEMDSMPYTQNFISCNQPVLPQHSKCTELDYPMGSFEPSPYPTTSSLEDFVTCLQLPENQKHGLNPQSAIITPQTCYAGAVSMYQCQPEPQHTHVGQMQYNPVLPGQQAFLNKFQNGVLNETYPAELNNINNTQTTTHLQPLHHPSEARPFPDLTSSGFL

The nature of assay [5]: ATG_AP_1_CIS: Attagene CIS-FACTORIAL HepG2 Assay for human Activator Protein 1 (AP-1) (AID 2282931). Particulars: HepG2 Attagene cis-factorial AP-1 reporter mRNA; actives raise or lower the signal. A digest of the protocol:
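Endogenous transcription-factor activity in human HepG2 liver cells is read through a cis-promoter reporter transcript, sampled 24 h after dosing. Detection uses RT-PCR with capillary electrophoresis; values come from bidirectional fitting relative to DMSO.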

The nature of assay [6]: ATG_AP_2_CIS: Attagene CIS-FACTORIAL HepG2 Assay for human Activator Protein 2 (AP-2) (AID 2282932). The conditions noted are these: HepG2 AP-2 cis-reporter, Attagene transcription factor profiling; actives raise or lower the signal. A digest of the protocol:
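Transiently transfected HepG2 cells are exposed to chemical for 24 h. Reporter transcripts are then measured as fluorescence following RT-PCR and capillary separation, and gain- or loss-of-signal is fitted relative to DMSO.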

Assay [7] is described as follows: ATG_BRE_CIS: Attagene CIS-FACTORIAL HepG2 Assay for human Bone Morphogenetic Protein (BMP) Response Element (BRE) (AID 2282933). Particulars: HepG2 BMP response element reporter, Attagene transcription factor profiling; actives raise or lower the signal. Put shortly: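 Transient MRTU transfection of human HepG2 liver cells; 24 h compound treatment; total RNA isolated, reverse-transcribed, PCR-amplified, 6-FAM labelled, HpaI-cut, capillary electrophoresis. DMSO = negative control/baseline, bidirectional fit.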

For assay [8], the target named is Retinoic acid receptor alpha (Homo sapiens) (UniProt P10276). Kind of assay: ATG_DR5_RAR_CIS: Attagene CIS-FACTORIAL HepG2 Assay for human Retinoic Acid Receptor Alpha (RARE), DR5 submotif (AID 2282934).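 As to AC50: reporter responds to endogenous RAR alpha beta and gamma in HepG2 not RARA alone.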 The conditions noted are these: HepG2 Attagene cis-factorial RARE DR5 reporter, mRNA; actives raise or lower the signal. Put shortly: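 HepG2, transient cis-reporter transfection, 24 h exposure. mRNA readout: RT-PCR, FAM label, HpaI cut, capillary electrophoresis. DMSO baseline, gain/loss fitting.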
Chain of Retinoic acid receptor alpha (Homo sapiens) (P10276 whole entry, looked up): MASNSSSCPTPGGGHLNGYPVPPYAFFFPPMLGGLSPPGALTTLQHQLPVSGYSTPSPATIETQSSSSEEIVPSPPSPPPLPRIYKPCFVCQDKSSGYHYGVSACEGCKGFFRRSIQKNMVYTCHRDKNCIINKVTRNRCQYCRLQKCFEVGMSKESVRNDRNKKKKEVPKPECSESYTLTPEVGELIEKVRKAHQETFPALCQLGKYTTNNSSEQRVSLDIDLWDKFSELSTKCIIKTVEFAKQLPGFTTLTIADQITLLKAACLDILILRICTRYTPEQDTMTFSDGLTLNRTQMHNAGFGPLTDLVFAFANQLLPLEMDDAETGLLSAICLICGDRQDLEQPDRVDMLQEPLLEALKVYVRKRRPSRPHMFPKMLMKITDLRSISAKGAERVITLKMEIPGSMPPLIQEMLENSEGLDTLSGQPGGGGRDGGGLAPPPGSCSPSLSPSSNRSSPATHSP

The target of assay [9] is Transcription factor E2F1 (Homo sapiens) (UniProt Q01094). Kind of assay: ATG_E2F_CIS: Attagene CIS-FACTORIAL HepG2 Assay for human E2F Transcription Factor 1 (AID 2282935). Particulars: HepG2 Attagene cis-reporter, E2F reporter RNA transcripts; actives raise or lower the signal. A digest of the protocol:
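Fluorescent RT-PCR products, digested with HpaI for 2 h at 37 C, are separated by capillary electrophoresis. Source RNA comes from transfected HepG2 cultures treated for 24 h.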

Assay [10] can be described thus: ATG_M_61_CIS: Attagene CIS-FACTORIAL HepG2 Assay for M61 Transcription Factor (Internal Marker) (AID 2282937). The conditions noted are these: HepG2 Attagene CIS-FACTORIAL M61 internal marker reporter; actives raise or lower the signal. Put shortly:
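Cells were transfected with reporter units under cis-regulatory promoters, treated with chemicals for 24 h, then lysed for RNA. Reporter transcripts were quantified by RT-PCR and capillary electrophoresis, and activity was fitted bidirectionally against DMSO.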

A short description of assay [11]: ATG_M_19_CIS: Attagene CIS-FACTORIAL HepG2 Assay for M19 Transcription Factor (Internal Marker) (AID 2282939). The conditions noted are these: HepG2 Attagene CIS-FACTORIAL M19 internal marker reporter; actives raise or lower the signal. Put shortly:
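Transfect HepG2 with MRTU reporter library → dose chemical, 24 h → isolate total RNA, reverse-transcribe with oligo(dT) → PCR, 6-FAM label, HpaI cut (2 h, 37 C) → capillary electrophoresis. Bidirectional fit vs DMSO.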

Assay [12] can be described thus: ATG_ERE_CIS: Attagene CIS-FACTORIAL HepG2 Assay for Estrogen Response Element (ERE) (AID 2282940). Particulars: HepG2 ERE cis-reporter, Attagene RNA transcript; actives raise or lower the signal. A digest of the protocol:
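Transient MRTU transfection of human HepG2; cis-element promoters; 24 h dosing; total RNA → RT (oligo dT) → PCR → 6-FAM primer extension → HpaI digest → CE fluorescence. Bidirectional fit, DMSO baseline.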

Assay [13] in a line: ATG_FoxO_CIS: Attagene CIS-FACTORIAL HepG2 Assay for human Forkhead box O (FoxO) (AID 2282943). Particulars: HepG2 Attagene cis-reporter, FoxO element, mRNA; actives raise or lower the signal. Put shortly: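 Human hepatoma HepG2 cells carry transiently introduced reporter transcription units controlled by cis promoter elements. Chemical treatment lasted 24 h, and mRNA signal was compared with DMSO.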

Assay [14] in a line: ATG_GLI_CIS: Attagene CIS-FACTORIAL HepG2 Assay for human Zinc Finger Protein GLI1 (AID 2282945). Particulars: HepG2, Attagene cis-factorial reporter mRNA, GLI element; actives raise or lower the signal. A digest of the protocol: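 Bidirectional curve fits relative to DMSO, using reporter mRNA levels from RT-PCR plus capillary electrophoresis. Cells were HepG2 transiently carrying cis-regulated reporter constructs, harvested 24 h after dosing.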

The nature of assay [15]: ATG_E_Box_CIS: Attagene CIS-FACTORIAL HepG2 Assay for human Enhancer Box (E-box) (AID 2282936). The conditions noted are these: HepG2 E-box cis-reporter transcription, actives raise or lower the signal. A digest of the protocol:
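Fluorescent reporter fragments separated by capillary electrophoresis gave the signal; mRNA came from HepG2 cells transfected with cis-element reporters and treated 24 h. Curves fitted bidirectionally relative to DMSO controls.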

A short description of assay [16]: ATG_EGR_CIS: Attagene CIS-FACTORIAL HepG2 Assay for human Early Growth Response 1 (EGR1) (AID 2282938). The conditions noted are these: HepG2 Attagene CIS-FACTORIAL EGR reporter mRNA; actives raise or lower the signal. Put shortly:
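Endogenous TF activity in HepG2 liver cells was gauged through cis-promoter reporter constructs transiently transfected. After 24 h dosing, reporter mRNA was quantified by RT-PCR and capillary electrophoresis, and curves fitted in both directions versus DMSO.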

The nature of assay [17]: ATG_Ets_CIS: Attagene CIS-FACTORIAL HepG2 Assay for human Erythroblast Transformation Specific (ETS) (AID 2282941). Particulars: HepG2 ETS cis-reporter transcription, actives raise or lower the signal. Put shortly:
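Bidirectional fit versus DMSO of reporter mRNA signal, detected by RT-PCR and capillary electrophoresis in HepG2 cells transiently transfected with cis-element reporters and dosed 24 h.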

Assay [18] addresses Hepatocyte nuclear factor 3-beta (Homo sapiens) (UniProt Q9Y261). The assay can be described thus: ATG_FoxA2_CIS: Attagene CIS-FACTORIAL HepG2 Assay for human Forkhead box A2 (FOXA2) (AID 2282942). Particulars: HepG2 cis-reporter transcription factor activity, 24 h; actives raise or lower the signal. A digest of the protocol:
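Endogenous transcription factor activity was read in HepG2 cells carrying transiently transfected cis-promoter reporter units. After 24 h dosing, reporter mRNA was quantified by RT-PCR and capillary electrophoresis, and values fitted bidirectionally versus DMSO.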

The nature of assay [19]: ATG_GATA_CIS: Attagene CIS-FACTORIAL HepG2 Assay for human GATA Binding Protein (AID 2282944). Particulars: HepG2 GATA cis-element reporter, Attagene multiplex mRNA; actives raise or lower the signal. Put shortly:
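Transient MRTU transfection, HepG2, 24 h compound exposure. Total RNA → oligo(dT) RT → PCR → 6-FAM primer extension → HpaI cut → CE. Bidirectional fit vs DMSO.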

Chain of Transcription factor E2F1 (Homo sapiens) (Q01094 whole entry, looked up): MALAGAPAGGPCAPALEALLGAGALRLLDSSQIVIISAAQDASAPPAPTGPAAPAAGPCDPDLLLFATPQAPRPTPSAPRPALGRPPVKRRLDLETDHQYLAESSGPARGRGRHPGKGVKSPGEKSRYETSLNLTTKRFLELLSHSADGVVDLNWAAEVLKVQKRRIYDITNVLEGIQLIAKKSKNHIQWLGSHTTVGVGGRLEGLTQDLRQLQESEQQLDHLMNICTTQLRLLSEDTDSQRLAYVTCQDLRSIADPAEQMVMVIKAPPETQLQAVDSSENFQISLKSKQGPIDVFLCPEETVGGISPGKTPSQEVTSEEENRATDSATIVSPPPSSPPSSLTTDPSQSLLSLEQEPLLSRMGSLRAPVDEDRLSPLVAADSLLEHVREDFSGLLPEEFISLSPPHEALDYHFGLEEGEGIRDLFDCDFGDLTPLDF
Chain of Hepatocyte nuclear factor 3-beta (Homo sapiens) (Q9Y261 whole entry, looked up): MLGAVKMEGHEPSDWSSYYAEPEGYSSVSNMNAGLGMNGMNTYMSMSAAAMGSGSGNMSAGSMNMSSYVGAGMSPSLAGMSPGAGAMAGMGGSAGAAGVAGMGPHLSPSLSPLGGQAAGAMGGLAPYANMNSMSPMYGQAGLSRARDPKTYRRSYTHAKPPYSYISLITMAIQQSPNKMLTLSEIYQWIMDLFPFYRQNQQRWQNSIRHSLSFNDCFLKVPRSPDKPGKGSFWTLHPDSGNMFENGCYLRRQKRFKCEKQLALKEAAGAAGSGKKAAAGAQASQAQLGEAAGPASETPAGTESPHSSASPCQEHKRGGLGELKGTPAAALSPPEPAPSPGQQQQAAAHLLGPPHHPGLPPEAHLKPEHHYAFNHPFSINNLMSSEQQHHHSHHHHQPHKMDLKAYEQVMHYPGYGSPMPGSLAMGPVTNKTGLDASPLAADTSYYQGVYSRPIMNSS

Turning to `CC(C)c1ccc2cc(C(C)C)ccc2c1`, the AC50 in [1] is 62 µM (active); in [2], 64.6 µM (active); in [4], 135 µM (active); in assay [5], 55.8 µM (active); in assay [8] it was 67 µM (active). The molecule was classed as inactive in assay [3], in assay [6], in assay [7], in assay [9], in assay [10] and in assay [11]. The call in assay [12], in [13] and in [14] was inactive.

As for `O=C(c1ccccc1)C1CCC1`, the molecule was classed as inactive in assay [1], in assay [2], in assay [3], in assay [4], in assay [5] and in assay [6]. The molecule was classed as inactive in [8], in assay [9], in [15], in assay [10], in [16] and in assay [11]. For the same molecule, the result in assay [12], in assay [17], in assay [18], in [13], in [19] and in assay [14] was inactive.

Turning to `O=C(Nc1ccccc1)c1ccccc1O`, the molecule was called inactive in [1], in assay [3], in assay [6], in assay [8], in assay [9] and in assay [15]. Besides, the call in assay [10], in assay [11], in [18], in assay [13], in [19] and in assay [14] was inactive. For the same molecule, the half-maximal activity concentration (AC50) in assay [2] was 53.4 µM (active); in [5], 27 µM (active); in assay [7], 30.7 µM (active); in assay [12], 63.1 µM (active).

On to `CC(=O)OC(C)C`, for which the outcome in assay [1], in assay [2], in assay [3], in assay [4], in assay [5] and in assay [6] was inactive. Also, the call in assay [7], in assay [8], in assay [9], in assay [15], in assay [10] and in [16] was inactive. Besides, the molecule was classed as inactive in assay [11], in [12], in assay [17], in assay [18], in assay [13] and in [19]. Moreover, the molecule was called inactive in [14].
